Experimental data as given in PubChem BioAssay AID1159580 (chemical genetic matrix, 2015).
“And” between values parts separate entries of the source, which are not always exact repeats. Equal values may be shown once. The whole screen tested about 5,500 compounds, of which about 2,000 (36%) were called active. Roughly 18% stayed inconclusive and do not appear here. Cut-off read from the data, not from the text of the source: active = normalized growth mostly below about 0.91 (no sharp cut-off); inconclusive = no clear call, values can overlap the other calls; inactive = mostly above about 0.92. This is one part of the list.

Experiment: chemical genetic growth profiling, strain panel (AID 1159580);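 note: tested at 20 µM; growth read once vehicle control cultures reached saturation at 30 °C; 1 = growth at the plate median or of vehicle wells; lower values mean less growth of the strain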
Settings: S. cerevisiae deletion strains, growth OD

Measured: normalized growth

O=C(O)c1cc(=O)c2c(Cl)cc(Cl)cc2[nH]1
inactive: locus YAL013W, strain DEP1, stronger effect = lower value 1 | locus YAL021C, strain ccr4, stronger effect = lower value 1 | locus YAL026C, strain drs2, stronger effect = lower value 1.02 | locus YAL030W, strain snc1, stronger effect = lower value 1.02 | locus YAL040C, strain CLN3, stronger effect = lower value 0.995 | locus YBL061C, strain skt5, stronger effect = lower value 1.01 | locus YBR009C, strain hhf1, stronger effect = lower value 1 | locus YBR021W, strain FUR4, stronger effect = lower value 1 | locus YBR023C, strain chs3, stronger effect = lower value 1.02 | locus YBR171W, strain sec66, stronger effect = lower value 1.01 | locus YBR229C, strain ROT2, stronger effect = lower value 1.01 | locus YBR231C, strain swc5, stronger effect = lower value 1.02 | locus YBR279W, strain paf1, stronger effect = lower value 1.01 | locus YCL011C, strain gbp2, stronger effect = lower value 1.01 | locus YCL016C, strain dcc1, stronger effect = lower value 1.01 | locus YCL029C, strain bik1, stronger effect = lower value 1.01 | locus YCL061C, strain MRC1 (second series), stronger effect = lower value 0.998 | locus YCL061C, strain MRC1, stronger effect = lower value 1.02 | locus YCL069W, strain vba3, stronger effect = lower value 1 | locus YCR088W, strain abp1, stronger effect = lower value 1.01 | locus YDL005C, strain med2, stronger effect = lower value 1.01 | locus YDL035C, strain GPR1, stronger effect = lower value 1.01 | locus YDL040C, strain nat1, stronger effect = lower value 1.01 | locus YDL074C, strain BRE1, stronger effect = lower value 1 | locus YDL101C, strain DUN1, stronger effect = lower value 1.01 | locus YDL134C, strain PPH21, stronger effect = lower value 1.02 | locus YDL185W, strain tfp1, stronger effect = lower value 1.01 | locus YDL192W, strain arf1, stronger effect = lower value 1.02 | locus YDR001C, strain nth1, stronger effect = lower value 1.01 | locus YDR069C, strain doa4, stronger effect = lower value 1.02 | locus YDR101C, strain arx1, stronger effect = lower value 1.03 | locus YDR137W, strain rgp1, stronger effect = lower value 1.02 | locus YDR150W, strain NUM1, stronger effect = lower value 0.999 | locus YDR159W, strain sac3, stronger effect = lower value 1.01 | locus YDR162C, strain NBP2, stronger effect = lower value 1.02 | locus YDR195W, strain ref2 1.02 | locus YDR297W, strain sur2, stronger effect = lower value 1.01 | locus YDR318W, strain mcm21, stronger effect = lower value 1.02 | locus YDR334W, strain swr1, stronger effect = lower value 1.01 | locus YDR335W, strain msn5, stronger effect = lower value 1.01 | locus YDR363W, strain ESC2, stronger effect = lower value 0.974 | locus YDR388W, stronger effect = lower value 1.01 | locus YDR392W, strain spt3, stronger effect = lower value 0.979 | locus YDR502C, strain sam2, stronger effect = lower value 1.01 | locus YEL003W, strain gim4, stronger effect = lower value 1.01 | locus YEL037C, strain rad23, stronger effect = lower value 1.01 | locus YEL061C, strain CIN8 (second series), stronger effect = lower value 1.01 | locus YEL061C, strain CIN8, stronger effect = lower value 1 | locus YER002W, strain NOP16, stronger effect = lower value 1 | locus YER015W, strain faa2, stronger effect = lower value 1.02 | locus YER016W, strain bim1, stronger effect = lower value 1.01 | locus YER110C, stronger effect = lower value 1.03 | locus YER111C, strain swi4, stronger effect = lower value 1.02 | locus YER155C, strain BEM2 (second series), stronger effect = lower value 1.03 | locus YER155C, strain BEM2, stronger effect = lower value 0.994 | locus YER167W, strain BCK2, stronger effect = lower value 1 | locus YFR010W, strain ubp6, stronger effect = lower value 1.02 | locus YGL078C, strain dbp3, stronger effect = lower value 1.01 | locus YGL086W, strain mad1, stronger effect = lower value 1.02 | locus YGL167C, strain pmr1, stronger effect = lower value 1.02 | locus YGL173C, strain kem1, stronger effect = lower value 1.02 | locus YGL227W, strain vid30, stronger effect = lower value 1.01 | locus YGL240W, strain doc1, stronger effect = lower value 1.02 | locus YGL248W, strain PDE1, stronger effect = lower value 1.01 | locus YGL253W, strain hxk2, stronger effect = lower value 1.02 | locus YGR078C, strain PAC10, stronger effect = lower value 1 | locus YGR135W, strain pre9, stronger effect = lower value 1.03 | locus YGR229C, strain SMI1, stronger effect = lower value 1.05 and 0.981 | locus YGR252W, strain gcn5, stronger effect = lower value 1 | locus YHR013C, strain ard1, stronger effect = lower value 0.987 | locus YHR027C, strain rpn1, stronger effect = lower value 1.02 | locus YHR030C, strain SLT2, stronger effect = lower value 1 | locus YHR079C, strain IRE1 (second series), stronger effect = lower value 1.01 | locus YHR094C, strain hxt1, stronger effect = lower value 1.02 | locus YHR129C, strain ARP1, stronger effect = lower value 1.01 | locus YHR142W, strain chs7, stronger effect = lower value 1.02 | locus YHR200W, strain rpn10, stronger effect = lower value 1.01 | locus YIL066C, strain RNR3, stronger effect = lower value 1.01 | locus YIL073C, strain SPO22, stronger effect = lower value 1.04 | locus YIL125W, strain kgd1, stronger effect = lower value 1.01 | locus YIR030C, strain dcg1, stronger effect = lower value 1.01 | locus YJL092W, strain hpr5, stronger effect = lower value 1.01 | locus YJL095W, strain BCK1 (second series), stronger effect = lower value 1.01 | locus YJL095W, strain BCK1, stronger effect = lower value 0.998 | locus YJL115W, strain asf1, stronger effect = lower value 1.01 | locus YJL129C, strain trk1, stronger effect = lower value 1.01 | locus YJL134W, strain LCB3, stronger effect = lower value 1.01 | locus YJL154C, strain vps35, stronger effect = lower value 1.01 | locus YJL164C, strain tpk1, stronger effect = lower value 1.01 | locus YJL166W, strain qcr8, stronger effect = lower value 1.02 | locus YJL168C, strain set2, stronger effect = lower value 1.02 | locus YJL187C, strain SWE1 (second series), stronger effect = lower value 1
